Sampled rows, rich in hits. Any-hit rate of the full collection: about 0.28%.
Tb PFK inh: qHTS Assay to Find Inhibitors of T. brucei phosphofructokinase; 330,000 compounds, 0.17% hits; T. brucei PFK, ADP-Glo luminescence; Potency, µM (series often up to 57.5 µM), actives largely listed as inhibitors; ATP-dependent 6-phosphofructokinase (Trypanosoma brucei brucei), O15648; note: nearly all actives have a fitted effect of over 60% in size
Target sequence (O15648 whole entry, looked up): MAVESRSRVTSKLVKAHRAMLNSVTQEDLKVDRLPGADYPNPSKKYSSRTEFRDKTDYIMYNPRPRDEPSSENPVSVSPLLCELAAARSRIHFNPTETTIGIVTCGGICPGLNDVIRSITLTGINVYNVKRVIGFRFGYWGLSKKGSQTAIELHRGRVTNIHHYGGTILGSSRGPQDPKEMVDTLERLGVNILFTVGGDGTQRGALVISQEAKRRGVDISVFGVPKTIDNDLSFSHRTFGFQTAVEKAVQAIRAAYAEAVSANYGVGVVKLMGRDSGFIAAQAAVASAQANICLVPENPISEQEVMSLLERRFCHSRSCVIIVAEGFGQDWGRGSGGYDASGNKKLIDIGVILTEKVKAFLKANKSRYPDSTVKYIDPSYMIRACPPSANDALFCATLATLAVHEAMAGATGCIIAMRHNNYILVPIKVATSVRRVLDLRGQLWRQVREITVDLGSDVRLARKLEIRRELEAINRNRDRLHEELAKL
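Compounds were pin-transferred as a titration series up to 57 uM into substrate buffer (0.5 mM F6P, 0.1 mM ATP, pH 8.0), then 1.25 nM PFK was added and reactions ran 45 min before ADP-Glo detection.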
Pin1 inhibitor: qHTS Assay to Find Inhibitors of Pin1; Peptidyl-prolyl cis-trans isomerase NIMA-interacting 1 (Homo sapiens), Q13526; Pin1 FP peptide displacement, HiFluor488, 10 min; Potency, µM (top dose mostly 115 µM), most hits filed as inhibitors; 390,000 compounds, 0.009% hits; AID 504891, 2011; active = well fitted inhibition curve with a large enough effect in the polarisation, with a control signal flat, not every such curve was filed as active; inconclusive = small, poorly fitted or top-dose-only effect, or effect the other way, or a change in a side signal; inactive = no such curve, though single readings can be large or run the other way; the % refers to the polarisation
Target sequence (Q13526 whole entry, looked up): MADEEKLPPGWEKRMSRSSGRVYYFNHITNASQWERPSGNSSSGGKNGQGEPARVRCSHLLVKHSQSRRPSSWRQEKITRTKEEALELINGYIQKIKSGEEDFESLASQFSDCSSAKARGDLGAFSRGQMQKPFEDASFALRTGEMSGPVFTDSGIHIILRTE
Tb PGK inh: qHTS Assay to Find Inhibitors of Phosphoglycerate Kinase. Potency, µM (titrated, usually from 57.5 µM), hits mostly inhibitors. Phosphoglycerate kinase, glycosomal (Trypanosoma brucei brucei), P07378. PGK/GAPDH coupled, Kinase-Glo luminescence, 60 min. 380,000 compounds, 0.043% hits; note: nearly all actives have a fitted effect of over 60% in size
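Luminescent ATP detection (Kinase-Glo Plus) follows a 60-minute room-temperature incubation, with wells lacking PGK as controls. Buffer: 100 mM TEA (pH 7.6), 5 mM MgCl2, 0.01% Tween-20. Coupling enzyme GAPDH (100 nM final) supplies unstable 1,3-BPG in-well.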
PI4K2A inh: qHTS for small molecular inhibitors of PI4K2A; Phosphatidylinositol 4-kinase type 2-alpha (Homo sapiens), Q9BTU6; activity change, negative = inhibition, % at 76.9 µM; purified PI4K2A, ADP-Glo luminescence, 1 h; hits give low values; 420,000 compounds, 0.13% hits; in the data active = activity change below about -50%; inconclusive = mostly about -30% to -49%
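PI4K2A activity was measured by ADP-Glo luminescence: enzyme (4 ug/mL stock) and phosphatidylinositol (1.2 mM stock) in Tris pH 7.5/MgCl2/EGTA/Triton X-100 buffer were reacted with ATP (300 microM stock) for one hour at ambient temperature.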
USP2a inh: qHTS Assay for Inhibitors of Ubiquitin-specific Protease USP2a Using CHOP2 as the Reporter | Ubiquitin carboxyl-terminal hydrolase 2 (Homo sapiens), O75604 | USP2 core, Ub-CHOP2 coupled fluorogenic reporter, 485/531 | Potency, µM (titrated, usually from 38.3 µM), actives largely listed as inhibitors | 330,000 compounds, 0.01% hits
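Cell-free coupled assay: 10nM USP2 core preincubated 30min RT with compound in Tris-HCl pH 8.0/CaCl2/CHAPS buffer, then 25nM Ub-CHOP2 and 25nM reporter substrate; fluorescence (Ex 485/Em 531) read after 60min RT, normalized to NEM inhibition, concentration-response curves fitted.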
Hits are given with their value; - = inactive; ? = inconclusive; . = no result shown; [ ] = another dose, or the depositor's remark. Unless noted, calls come from the whole dose curve; as a rule, active = well fitted curve in the direction sought with a large enough effect; inconclusive = small, poorly fitted or top-dose-only effect, or another doubt; inactive = no such curve, though single readings can be large; an effect the other way counts as inactive or inconclusive.

SMILES	Tb PFK inh	Pin1 inhibitor	Tb PGK inh	PI4K2A inh	USP2a inh
CN(C)CCNC(=S)Nc1cccc(Cl)c1	-	-	-	-51	-
Cc1cc2c(C(C)C)c(O)c(O)c(C=O)c2c(O)c1-c1c(C)cc2c(C(C)C)c(O)c(O)c(C=O)c2c1O	?	.	.	-	5.6µM
COc1cccc(C(c2c(C)[nH]n(-c3ccccc3)c2=O)c2c(C)[nH]n(-c3ccccc3)c2=O)c1O	-	-	-	-51	-
Cn1c(N=Nc2ccccc2)nc2ccccc21	12µM	-	?	-87	-
CNC(=O)c1c(I)c(NC(=O)CCCCC(=O)Nc2c(I)c(C(=O)O)c(I)c(C(=O)NC)c2I)c(I)c(C(=O)O)c1I	.	.	.	-	.
CC(=O)Nc1sc2c(c1-c1cc3ccccc3[nH]1)CCNC2	.	-	.	.	.
COc1cc(N/N=C/c2ccc(N(C)C)cc2)ncn1	-	-	-	-53	-
CCn1c(SCc2nc3sc(C(=O)O)c(C)c3c(=O)[nH]2)nc2ccccc21	-	?	20µM	-	-
Cc1[nH]cnc1C(=O)N/N=C/c1c(Cl)cccc1Cl	?	-	?	-69	-
Cc1csc(N=Nc2ccc(N(C)C)cc2)[n+]1[O-]	.	.	16µM	-79	.
O=C(Cn1cc([N+](=O)[O-])cn1)Nc1ccc(Cn2cc(Br)cn2)cc1	27µM	-	-	-	-
COc1ccc(Br)cc1S(=O)(=O)N1CCN(S(=O)(=O)c2ccc3c(c2)OCCO3)CC1	.	-	.	.	.
COc1ccc(Cl)cc1S(=O)(=O)N1CCN(S(=O)(=O)c2ccc3c(c2)OCCO3)CC1	.	-	.	.	.
COc1cc(/C=C2\C(=O)NC(=O)N(CCc3ccc(F)cc3)C2=O)ccc1O	-	?	-	-53	-
COc1cc(NC(=O)C(OC(=O)CNC(=O)c2ccccc2)c2ccccc2)c(OC)cc1Cl (stereo unspecified)	.	-	.	.	.
Cc1ccc(S(=O)(=O)/N=C2/C=C(Sc3ncn[nH]3)C(=O)c3ccccc32)cc1	?	.	?	-70	-
CN(C)C=Nc1c(Br)cc(Br)c2nonc12	-	?	-	-56	-
Nc1ccccc1C(=O)OCC(O)CO (stereo unspecified)	.	.	.	-	.
CCO[C@H]1O[C@@H]2OC3(C)CC[C@H]4[C@H](C)CC[C@@H]([C@H]1C)[C@@]24OO3	.	.	.	-	.
N#Cc1nc(Nc2cc(F)cc(F)c2)c2ncn(CCCO)c2n1	.	-	.	.	.
CN(C)c1cc(Nc2ccc(O)cc2)c([N+](=O)[O-])c2nonc12	-	-	-	-	-
N=c1n(CCCOc2ccc(F)cc2)c2ccccc2n1CC(N)=O	-	-	-	-	-
CC1=NN(c2ccc(S(=O)(=O)O)cc2Cl)C(=O)C1	?	-	-	-61	-
CN(C)CCOC(c1ccccc1)c1ccc(Br)cc1 (stereo unspecified)	.	.	.	-	.
O=C(N/N=C/c1cccs1)C1COc2ccccc2O1 (stereo unspecified)	-	-	-[11.5 µM]	-	-
SMILES	Tb PFK inh	Pin1 inhibitor	Tb PGK inh	PI4K2A inh	USP2a inh
CC(C)c1ccc(S(=O)(=O)/N=C2/C=C(Sc3ncn[nH]3)C(=O)c3ccccc32)cc1	?	.	-	-55	-
O=C(NNC(=O)c1ccccc1F)c1ccc2nc[nH]c2c1	-	-	-	-	-
Cc1cc(N/N=C/c2ccc(O)cc2)nc(NS(=O)(=O)c2ccccc2)n1	?	?	25µM	-	-
NC(=S)N/N=C1\CCSc2ccc(Cl)cc21	-	-	-	-	-
O=C(N1CCOCC1)N1CCN(c2ccccc2F)CC1	-	-	-	-62	-
CN(C)c1ccc(N=Nc2nc3ccccc3n2C)cc1	-	-	14µM	-70	-
Cc1cc(Nc2ccccc2Cl)n2nc(-c3ccco3)nc2n1	.	-	-	-	.
CC1=NN(c2cccc(Cl)c2)C(=O)C1	-	-	-	-60	-
Oc1cc2c(cc1O)C(c1ccccc1)CNCC2 (stereo unspecified)	.	-	-	-	.
Cc1ccc(C(=S)NCS(=O)(=O)c2ccc(C)cc2)cc1	27µM	-	-	-	-
COc1cc(C2c3c([nH]c(=O)[nH]c3=O)Nc3ccc4ccccc4c32)cc(OC)c1OC (stereo unspecified)	-	.	?	-60	-
CC(=O)Nc1ccc(C=NNC(=O)c2ccc(NS(=O)(=O)c3cccs3)cc2)cc1	-	.	-	-	-
N#Cc1c(NC(=O)c2ccccc2Cl)n(Cc2ccccc2)c2nc3ccccc3nc12	-	-	-	-50	-
Cc1ccc(/C=N/Nc2cc(C)nc(NCc3ccccc3)n2)cc1	-	?	-	-	-
N#Cc1ccc2c(=O)n(-c3ccccc3)sc2c1	.	.	-	-	.
O=C(NCc1ccco1)c1cc2ccc(O)cc2oc1=O	?	-	?	-76	-
COc1ccc(C(=O)c2cc3ccc(O)cc3oc2=O)cc1	-	-	.	-53	-
Cc1cc2c(s1)c1cnn(Cc3ccc(F)c(C)c3)c(=O)c1n2C	.	-	.	.	.
O=C(CCCl)NCc1ccccc1	.	.	.	-	.
O=C(NCC1COCCO1)c1ccc2nc(Cc3cccc(Cl)c3)oc2c1 (stereo unspecified)	15µM	-	-	-	-
COc1cccc(C2c3c(ncn(-c4cccc(Cl)c4)c3=N)Oc3ccc4ccccc4c32)c1 (stereo unspecified)	.	-	.	.	.
N=C1SCC(=O)N1c1ncc(Cc2ccccc2Cl)s1	-	-	-	-	-
CC(=O)c1ccc(NC(=O)CN2C(=O)CCc3cc(S(=O)(=O)N4CCC(C)CC4)ccc32)cc1	.	-	25µM	-	.
O=C(OC[C@H]1O[C@@H](OC(=O)c2cc(O)c(O)c(OC(=O)c3cc(O)c(O)c(O)c3)c2)[C@H](OC(=O)c2cc(O)c(O)c(OC(=O)c3cc(O)c(O)c(O)c3)c2)[C@@H](OC(=O)c2cc(O)c(O)c(OC(=O)c3cc(O)c(O)c(O)c3)c2)[C@@H]1OC(=O)c1cc(O)c(O)c(OC(=O)c2cc(O)c(O)c(O)c2)c1)c1cc(O)c(O)c(OC(=O)c2cc(O)c(O)c(O)c2)c1	0.095µM	.	.	.	5µM
Cc1cc(-c2csc(NC(=O)c3ccc(=O)[nH]c3)n2)c(C)n1Cc1ccco1	-	-	-	-62	-
CC(C)(C)CC(=O)OCC(=O)[C@@]1(O)CC[C@H]2[C@@H]3CCC4=CC(=O)C=C[C@]4(C)[C@H]3[C@@H](O)C[C@@]21C	.	.	.	-	.
Cc1ccc(N2C(=O)NC(=O)/C(=C/C=C/c3ccco3)C2=O)cc1	?	?	-	?	-
Fc1ccc(Nc2cncc(-c3ccsc3)c2)cc1Cl	.	.	.	-50	.
O=C(O)c1cc(N/N=C/c2ccc(-c3ccc(F)cc3)o2)ccc1Cl	-	-	-	-	-
